# Screening results: PubChem, National Center for Advancing Translational Sciences (NCATS)
# This is a sample that favours compounds with a hit; in the whole collection about 11% have one here.
# Sm TGR block: S. mansoni TGR enzyme inhibition. Q962Y6. AID 485364. 360,000 tested, 3% active. Potency, µM (titrated, usually from 114 µM), actives largely listed as inhibitors. purified TGR, DTNB reduction, TNB absorbance 405 nm; further: nearly all actives have a fitted effect of over 60% in size
#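 First, TGR (20 nM dispensed) and NADPH were mixed with compound. Second, a 15 min room-temperature incubation followed. Third, further NADPH and then DTNB were added to start the reaction. Finally, TNB absorbance was monitored kinetically.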
# AMA1 RON2 block: inhibitors of Plasmodium falciparum AMA1-RON2 interaction | AlphaScreen AMA1-biotinylated RON2 peptide binding | Potency, µM (series often up to 58.2 µM), usual class: inhibitors | 360,000 tested, 0.2% active | AID 720542; further: nearly all actives have a fitted effect of over 45% in size
#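 AMA1 (3D7) with his tag at 25 nM final met compounds first, then biotinylated RON2 peptide at 25 nM; detection used donor plus acceptor beads, 10 µg/mL apiece, read by AlphaScreen after 30 min at room temperature.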
# Pf growth 48h: P. falciparum growth inhibition at 48 hours (one generation) | P. falciparum luciferase growth in erythrocytes, 48 h | Potency, µM (doses to about 28.7 µM), hits mostly inhibitors | 310,000 tested, 5.9% active
#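 Firefly luciferase activity from engineered P. falciparum reports growth; inhibitors lower the luminescent signal. Cultures contained 2% hematocrit erythrocytes at 0.1% final parasitemia.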
# NS1 inh: influenza NS1 inhibition; Potency, µM (highest dose often 46.1 µM); 270,000 tested, 0.4% active; calls by dose curve; further: actives are rising curves; nearly all actives have a fitted effect of over 50% in size
#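 In this qHTS, NS1 from influenza A is expressed in budding yeast, where it slows growth. Cells are switched from glucose to 2% galactose medium (pH 6.0, -URA), treated with compound, and growth recovery is read at OD600.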
# Pf growth 96h: inhibits malaria parasite growth, 96 h; P. falciparum luciferase reporter growth, 96 h; Potency, µM (titrated, usually from 28.7 µM), most hits filed as inhibitors; 320,000 tested, 6.9% active; AID 504834
#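 96 h incubation, 37 C, 5% CO2, of luciferase-reporter P. falciparum-infected RBCs (2% hematocrit, 0.05% parasitemia final) with test compounds; endpoint luminescence.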
# Numbers stand for hits; 0 = inactive; ? = inconclusive; - = no result shown; [ ] = dose if it differs, or a comment. Unless noted, the call rests on the fitted dose curve; in most records, active means well fitted curve in the direction sought with a large enough effect; inconclusive means small, poorly fitted or top-dose-only effect, or another doubt; inactive means no such curve, though single readings can be large; an effect the other way counts as inactive or inconclusive.
SMILES,Sm TGR block,AMA1 RON2 block,Pf growth 48h,NS1 inh,Pf growth 96h
O=C(Nc1ccc(Cl)cn1)C1COc2ccccc2O1 (stereo not given),0,0,?,0,0
CCCCC1(Cc2ccc(OC)c([N+](=O)[O-])c2)C(=O)N(c2ccccc2)N(c2ccccc2)C1=O,0,0,1.5µM,0,?
CN(C)/C=C(\C#N)c1nc2ccccc2[nH]1,0,0,0,0,?
CCOc1ccc(S(=O)(=O)N2CCCCC2)cc1NC(=O)CN1C(=O)NC(CC)(c2ccccc2)C1=O (stereo not given),0,0,4.7µM,0,12µM
N#Cc1cc2ccccc2nc1SCC(=O)Nc1ccc(S(=O)(=O)N2CCCC2)cc1,0,0,9.3µM,?,?
CCOC(=O)c1c(S(=O)(=O)NCC(=O)Nc2ccc(F)cc2F)c(C)n(C)c1C,0,0,0,0,?
CC1=C(CC(=O)c2ccccc2)C(=O)c2ccccc2C1=O,?,?,0.74µM,0,0.83µM
O=C(c1ccc2nc(-c3ccco3)c(-c3ccco3)nc2c1)N1CCN(c2ccccc2)CC1,35µM,0,0,0,-
COc1ccccc1-n1cnc2c(c1=O)c1nc3ccccc3nc1n2-c1ccc(C)cc1,0,0,0,?,?
COc1cc(/C=C(\C#N)c2nc3ccccc3[nH]2)cc(Br)c1OCc1ccc(F)cc1,0,0,3.7µM,0,2.1µM
CCN(C1CCCCC1)S(=O)(=O)c1ccc(-n2cnnn2)c(C)c1,0,0,0,0,0
Cc1ccc(CSCc2ccc(C(=O)O)o2)cc1,?,0,0,0,?
Cc1cc(N2CCN(C)CC2)nc2ccc(NC(=S)NCCN3CCc4ccccc4C3)cc12,0,0,9.28µM,0,?
COc1cn(-c2ccccc2)nc1C(=O)NCc1ccc(C)cc1,0,0,?,0,8.3µM
C/C(=N\Nc1cccc(Cl)c1)C1(C)N(O)C(C)(C)C(c2ccco2)=[N+]1[O-] (stereo not given),?,0,7.4µM,0,?
COC(=O)C1=C(C)N(Cc2ccco2)C(=O)N[C@H]1c1ccc(Br)cc1,35µM,-,?,0,?
O=C(CCCc1ccccc1)NC1CC(=O)N(c2ccc(Cl)cc2)C1 (stereo not given),0,-,-,-,-
CCCCCCCNC(=O)c1cc(-c2ccncc2)nc2ccccc12,0,0,?,0,?
CCC(OC(=O)c1cccs1)C(=O)NCc1ccco1 (stereo not given),56.2µM,0,0,0,-
Cc1noc(C)c1COc1ccc(C(=O)N2CCC(C)CC2)cc1,0,0[11.6 µM],0,-,0
N#C/C(=C\C1CC=CCC1)c1nc2ccccc2[nH]1 (stereo not given),0,0,8.28µM,0,-
N#Cc1c(-c2cccc(Br)c2)cc(-c2cccnc2)nc1N,0,0,13µM,0,?
COc1cccc(C2(O)CC(C(F)(F)F)=NN2C(=O)c2ccccn2)c1 (stereo not given),?,0,0,0,0.522µM
COc1ccccc1N1CCN(C(=O)c2ccc3c(=O)n(Cc4ccc5c(c4)OCO5)c(=O)[nH]c3c2)CC1,0,0,1.47µM,0,?
CCc1ccc2c(c1)C(c1ccncc1)=NNC(c1ccccc1)=N2,-,0,?,0,0
SMILES,Sm TGR block,AMA1 RON2 block,Pf growth 48h,NS1 inh,Pf growth 96h
Cc1cccc(C(=O)Nc2cccc3cccnc23)c1,0,0,0,0,0
Cc1c(S(=O)(=O)c2ccccn2)c(N)n(Cc2cccc(Cl)c2)c1C,2µM,0,?,0,?
Cc1nnc(C)c2c(C)n(-c3ccccc3)c(C)c12,0,0,?,0,0
COc1cc(C2C(=O)N(C3CCCCCC3)CC(=O)N2Cc2ccccc2)ccc1OC(C)C (stereo not given),0,-,-,-,-
CCOc1ccc(NC(=O)c2cnccn2)cc1,89µM,0,0,0,0
COc1ccc(NC(=O)Nc2ccc(OC)cc2)cc1,0,0,-,0,0
O=C(CSc1nc(NS(=O)(=O)c2ccccc2)cc(=O)[nH]1)Nc1cccc(C(F)(F)F)c1,0,0,?,0,0
CCOc1ccc(C(=O)Nc2ccc3oc(-c4cccnc4)nc3c2)cc1,0,-,-,-,-
CC1CCCN(C(=O)CN(C)S(=O)(=O)c2cccc3nsnc23)C1 (stereo not given),0,0,0,0,0
CC(=O)C1=C(C)N(Cc2ccccc2)C(=O)N[C@H]1c1ccco1,18µM,0,0,0,0
Cc1noc(C)c1-c1nc(CS(=O)(=O)c2ccccc2)no1,0,0,?,0,0
O=C(/C=C/c1ccco1)N(c1ccccn1)c1ccccn1,31.6µM,0,0,-,0
CC(NC(=O)c1ccc(Br)o1)C1CCCO1 (stereo not given),0,0,0,0,0
Fc1ccc(/C=N/Nc2nnnn2-c2ccccc2)cc1,-,0,0,0,8.3µM
CN1CCN(S(=O)(=O)c2ccc3c(c2)NC(=O)CS3)CC1,0,0,0,0,?
CCCCCCNC(=O)c1c[nH]c2ccc(S(=O)(=O)N(C)c3ccc(C(C)C)cc3)cc2c1=O,0,-,-,-,-
Cc1cc2cc(CN(Cc3ccco3)S(=O)(=O)c3c(C)ccc4nsnc34)c(=O)[nH]c2cc1C,45µM,0,?,0,0
COc1cc(OC)c(OC)cc1/C=C1/Cc2ccccc2C1=O,0,0,0,0,?
CCOc1ccc(C(=O)NCc2nc3cccnc3n2Cc2cccc(OC)c2)cc1,0,-,-,-,-
CCc1cc(-c2[nH]ncc2-c2ccc(OC)cc2)c(O)cc1O,0,0,?,0,?
COc1ccc(C)cc1NC(=O)CN1C(=O)COc2ccc(C)cc21,0,0,0,0,5.2µM
COc1ccc(Cn2c(=O)c3cccnc3n(Cc3cccc(OC)c3)c2=O)cc1,0,-,-,-,-
Cc1ccccc1OCC(O)Cn1c(NCc2ccco2)nc2c1c(=O)n(C)c(=O)n2C (stereo not given),0,0,14.7µM,0,?
CN1CCN(C2=Cc3cc(Cl)ccc3Sc3cc(F)ccc32)CC1,0,?,4.7µM,0,?
CCOc1cc(C2C(C(=O)OC)=C(C)N=C3SC(C)C(=O)N32)ccc1OC(C)=O (stereo not given),0,0,0,?,-
Cc1cccc(NC(=O)c2oc3ccccc3c2NC(=O)Cc2coc3cc(C)cc(C)c23)c1,0,-,-,-,-
O=C(Cn1c(=O)c2c(ncn2C2CCCC2)n(Cc2ccccc2)c1=O)N1CCc2ccccc21,0,0,5.9µM,?,0
